Reference: PubChem BioAssay (NCATS)
Records with an inconclusive call do not appear. Entries that show only a call come without a potency. Active and inactive are the calls of the source. Calls follow the shape of the dose curve; as a rule, active = well fitted curve in the direction sought with a large enough effect; inconclusive = small, poorly fitted or top-dose-only effect, or another doubt; inactive = no such curve, though single readings can be large; an effect the other way counts as inactive or inconclusive.

Assays:
[1] = qHTS assay to identify small molecule inhibitors of chordoma cells - UCH-1 (AID 1259355); also: nearly all actives have a fitted effect of over 55% in size; also: potency is read from the fitted curve at half-maximal effect; series mostly up to about 46 µM
Summary of the method: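 Cells (800/well) were seeded and left overnight at 37 C, 5% CO2, then treated with drugs at 15 concentrations plus a combination mix of auranofin, camptothecin, doxorubicin, rubitecan and topotecan. Viability after 48hr was read by CellTiter-Glo luminescence.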

[2] = qHTS assay to identify small molecule inhibitors of chordoma cells - UCH-2 (AID 1259356); also: potency is read from the fitted curve at half-maximal effect
[3] = qHTS assay for cell viability of the p53RE-bla HCT-116 cell line (AID 743292); also: nearly all actives have a fitted effect of over 55% in size
Summary of the method: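 HCT-116 p53RE-bla cells seeded 4,000/well; 5 h at 37 C; compound (DMSO) added; 16 h at 37 C; CellTiter-Glo added, 30 min RT; luminescence read.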

Row | Structure (SMILES) | Potency [1] | Potency [2] | outcome [3]
1 | CC1=C(/C=C/C(C)=C/C=C/C(C)=C/C=C/C=C(C)/C=C/C=C(C)/C=C/C2=C(C)C(=O)CCC2(C)C)C(C)(C)CCC1=O | inactive | inactive | 
2 | CCOc1ccc(N=Nc2ccc(N)cc2N)cc1 | inactive | inactive | 
3 | CC1(C)S[C@@H]2[C@H](NC(=O)C(N)c3ccccc3)C(=O)N2[C@H]1C(=O)OC1OC(=O)c2ccccc21 (some centres not stated) | inactive | inactive | 
4 | C[C@]12O[C@H](C[C@]1(O)CO)n1c3ccccc3c3c4c(c5c6ccccc6n2c5c31)CNC4=O | 11.2 µM (active) | 10.3 µM (active) | 
5 | CCN(CC)CCOc1ccc(-c2nc3cc(Cl)ccc3s2)cc1 | inactive | inactive | 
6 | CN1C(=O)CN2CCc3ccccc3C2c2cc(Cl)ccc21 (configuration not stated) | inactive | inactive | 
7 | COCC(=O)Nc1cc(Sc2ccccc2)ccc1N=C(NC(=O)OC)NC(=O)OC | inactive | inactive | 
8 | Cc1ccccc1 | inactive | inactive | inactive
9 | CCCCC(=O)N(Cc1ccc(-c2ccccc2-c2nn[nH]n2)cc1)[C@@H](C(=O)O)C(C)C | inactive | inactive | 
10 | Cc1cn([C@H]2C[C@H](O)[C@@H](CO)O2)c(=O)[nH]c1=O | inactive | inactive | 
11 | CCC(=O)O[C@@H]1CC(=O)O[C@H](C)C/C=C/C=C/[C@H](O)[C@H](C)C[C@H](CC=O)[C@H](O[C@@H]2O[C@H](C)[C@@H](O[C@H]3C[C@@](C)(O)[C@@H](OC(=O)CC)[C@H](C)O3)[C@H](N(C)C)[C@H]2O)[C@H]1OC | inactive | inactive | 
12 | CNC(C)[C@@H]1CC[C@@H](N)[C@@H](O[C@H]2[C@H](O)[C@@H](O[C@H]3OC[C@](C)(O)[C@H](NC)[C@H]3O)[C@H](N)C[C@@H]2N)O1 (some centres not stated) | inactive | inactive | 
13 | CCCCCCCCCCCCCCCC(=O)OCC(COC(=O)CCCCCCCCCCCCCCC)OC(=O)CCCCCCCCCCCCCCC | inactive | inactive | 
14 | COc1cc(-c2ccc(-[n+]3nc(-c4ccccc4)nn3-c3ccc([N+](=O)[O-])cc3)c(OC)c2)ccc1-[n+]1nc(-c2ccccc2)nn1-c1ccc([N+](=O)[O-])cc1 | 31.6 µM (active) | 9.2 µM (active) | 
15 | CC1(C)S[C@@H]2[C@H](NC(=O)C(C(=O)O)c3ccsc3)C(=O)N2[C@H]1C(=O)O (some centres not stated) | inactive | inactive | 
16 | C/C1=C2N=C(/C=C3N=C(/C(C)=C4\[N-][C@@](C)([C@@H]5N=C1[C@](C)(CCC(=O)NCC(C)OP(=O)(O)O[C@H]1[C@@H](O)[C@@H](n6cnc7cc(C)c(C)cc76)O[C@@H]1CO)[C@H]5CC(N)=O)[C@@](C)(CC(N)=O)[C@@H]4CCC(N)=O)[C@@](C)(CC(N)=O)[C@@H]\3CCC(N)=O)C(C)(C)[C@@H]/2CCC(N)=O.CC(=O)O.[Co] (some centres not stated) | inactive | inactive | 
17 | Cc1ccccc1OCC(O)CNCCOc1ccc(C(N)=O)cc1 (configuration not stated) | inactive | inactive | 
18 | CC(C)(C)C(=O)OCOC(=O)[C@@H]1N2C(=O)[C@@H](N=CN3CCCCCC3)[C@H]2SC1(C)C | inactive |  | 
19 | COc1cc([C@@H]2c3cc4c(cc3[C@@H](O[C@@H]3O[C@@H]5CO[C@@H](C)O[C@H]5[C@H](O)[C@H]3O)[C@H]3COC(=O)[C@H]23)OCO4)cc(OC)c1O | inactive | inactive | 
20 | Cc1cc(/C=C/c2ccc3cc(N(C)C)ccc3[n+]2C)c(C)n1-c1ccccc1 | 5.01 µM (active) | inactive | 
21 | CCNC(=O)[C@@H]1CCCN1C(=O)[C@H](CCCN=C(N)N)NC(=O)[C@H](CC(C)C)NC(=O)[C@@H](Cc1c[nH]c2ccccc12)NC(=O)[C@H](Cc1ccc(O)cc1)NC(=O)[C@H](CO)NC(=O)[C@H](Cc1c[nH]c2ccccc12)NC(=O)[C@H](Cc1cnc[nH]1)NC(=O)[C@@H]1CCC(=O)N1 | 31.6 µM (active) | 18.3 µM (active) | 
22 | CO/N=C(\C(=O)N[C@@H]1C(=O)N2C(C(=O)O)=C(CSc3cnns3)CS[C@H]12)c1csc(N)n1 | inactive | inactive | 
23 | O=C(COc1ccc(Cl)cc1)OCCNC12CC3CC(CC(C3)C1)C2 | inactive | inactive | 
24 | CNc1cc(OC)c(C(=O)N[C@H]2CCN(Cc3ccccc3)[C@H]2C)cc1Cl | inactive | inactive | 
25 | CC[C@@H](C(=O)O)[C@@H]1O[C@@H]([C@@H](C)[C@H](O)[C@H](C)C(=O)[C@H](CC)[C@H]2O[C@]3(C=C[C@@H](O)[C@]4(CC[C@@](C)([C@H]5CC[C@](O)(CC)[C@H](C)O5)O4)O3)[C@H](C)C[C@@H]2C)[C@@H](C)C[C@@H]1C | 3.55 µM (active) | 8.2 µM (active) | 
26 | Nc1ncnc2c1ncn2[C@@H]1O[C@H](COP(=O)(O)OP(=O)(O)OP(=O)(O)O)[C@@H](O)[C@H]1O | inactive | inactive | 
